# High-throughput results from PubChem BioAssay.
# Shown is part of a subset that was picked to be rich in hits.
# RECQ1 inh: inhibitors of human RECQ1 DNA helicase | P46063 | RECQ1 DNA unwinding, red fluorescence kinetic read | Potency, µM (series often up to 57.3 µM), for the others: at the top dose activity, negative = inhibition, most hits filed as inhibitors | 240,000 tested, 0.54% active | AID 2549;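 also: plate controls were vehicle for no effect and no enzyme for full effect; nearly all actives have a fitted effect of over 30% in size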
#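 RECQ1T1 50 nM; forked duplex (20 bp + 30-nt ss tails) 200 nM, ATP 2 mM final; pH 8.0, 2 mM MgCl2, 2.5 ug/ml poly(dI-dC); 15 min compound preincubation; discontinuous kinetic read over 2 h at RT.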
# PKM2 act: PKM2 (human) enzyme activation. purified PKM2, Kinase-Glo ATP luminescence, activation; response scale: 0% is enzyme alone, no compound. Potency, µM (top dose mostly 57.5 µM), for the others: at the highest dose activation, usual class: activators. 260,000 tested, 0.34% active. AID 1631; also: nearly all actives have a fitted effect of over 55% in size
#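 ATP formation by purified human PK-M2, quantified via coupled luciferase luminescence after 1 h at room temperature with 0.1 mM ADP and 0.5 mM PEP final.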
# APEX1 inh: blocks human APE1 abasic DNA cleavage | P27695 | Potency, µM (doses to about 65.8 µM), for the others: top-dose activity change, negative = inhibition, most hits filed as inhibitors | 350,000 tested, 0.35% active | recombinant APE1, TAMRA/BHQ-2 abasic DNA cleavage fluorescence;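 also: plate controls were vehicle for no effect and reference inhibitor for full effect; nearly all actives have a fitted effect of over 55% in size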
# Target sequence (P27695 whole entry, looked up): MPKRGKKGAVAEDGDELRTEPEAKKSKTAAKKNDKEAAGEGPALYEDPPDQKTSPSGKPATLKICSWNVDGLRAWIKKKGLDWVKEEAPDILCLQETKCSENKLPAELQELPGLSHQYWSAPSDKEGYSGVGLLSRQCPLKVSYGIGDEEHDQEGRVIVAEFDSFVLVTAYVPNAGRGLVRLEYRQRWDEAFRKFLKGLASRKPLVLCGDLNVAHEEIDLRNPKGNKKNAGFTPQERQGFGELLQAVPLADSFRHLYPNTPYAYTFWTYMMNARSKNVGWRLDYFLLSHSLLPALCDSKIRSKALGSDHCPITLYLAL
#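 Endonuclease cleavage of a quenched abasic-site DNA duplex (50 nM) by APE1 (0.75 nM) was tracked by TAMRA dequenching. Compounds were preincubated with enzyme 15 min at room temperature; data normalized to buffer-only and DMSO wells plus NSC13755 control.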
# BLM inh: blocks DNA unwinding by human BLM helicase. P54132. recombinant BLM DNA unwinding, fluorescence dequenching. Potency, µM (titrated, usually from 56.1 µM), for inactives: at the top dose activity change, negative = inhibition, usual class: inhibitors. 350,000 tested, 0.2% active;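 also: plate controls were vehicle for no effect and no enzyme for full effect; nearly all actives have a fitted effect of over 35% in size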
# KDM4E inh: inhibitors of human JMJD2E histone demethylase; Potency, µM (top dose mostly 57.1 µM), without a hit: top-dose activity change, negative = inhibition, hits mostly inhibitors; JMJD2E catalytic domain, FDH-coupled NADH fluorescence (FDH is formaldehyde dehydrogenase); 230,000 tested, 1.6% active; AID 2147; active = well fitted inhibition curve with a large enough effect, not every such curve was filed as active; inconclusive = small, poorly fitted or top-dose-only effect, or another doubt; inactive = no such curve, though single readings can be large or run the other way;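 also: 0% = wells with enzyme and -100% = buffer wells without enzyme; nearly all actives have a fitted effect of over 50% in size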
# Target sequence (B2RXH2 1-337 limits assumed): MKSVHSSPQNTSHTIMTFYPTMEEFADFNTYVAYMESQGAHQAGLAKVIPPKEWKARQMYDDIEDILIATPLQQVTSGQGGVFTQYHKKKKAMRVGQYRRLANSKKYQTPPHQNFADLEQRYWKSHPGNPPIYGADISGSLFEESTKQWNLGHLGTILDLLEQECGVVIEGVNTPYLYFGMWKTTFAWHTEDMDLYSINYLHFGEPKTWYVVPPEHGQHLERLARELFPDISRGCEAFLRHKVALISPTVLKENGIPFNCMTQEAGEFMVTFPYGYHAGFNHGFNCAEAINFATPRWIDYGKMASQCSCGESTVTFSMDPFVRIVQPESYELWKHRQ
# The depositor's hits bear a star; i = inactive; ? = inconclusive; / = not tested or not shown; ! = a repeat was not active; [ ] = remark or other dose. Unless noted, calls follow the shape of the dose curve; as a rule, active = well fitted curve in the direction sought with a large enough effect; inconclusive = small, poorly fitted or top-dose-only effect, or another doubt; inactive = no such curve, though single readings can be large; an effect the other way counts as inactive or inconclusive. Unless noted, % is scaled to controls: 0 for no effect and ±100 for the full control effect; potency is read from the fitted curve at half-maximal effect.
SMILES,RECQ1 inh,PKM2 act,APEX1 inh,BLM inh,KDM4E inh
O=[N+]([O-])c1cc2oc3c(c2c(C=NCc2ccccc2)c1O)CCCC3,1%,-33%,-1%,-15%,-9%
CN(Cc1ccco1)Cc1ccc(O)c2ncccc12,/,/,16%,/,/
Oc1cc2c(cc1O)[C@H]1c3ccc(O)c(O)c3OC[C@@]1(O)C2,-18%,/,?,-3%,3.5µM*
Cn1cccc1CC(=O)N/N=C/C=C/c1ccco1,-3%,?,6%,25µM*,4%
CC(/C=C/c1ccco1)=N/NC(=O)c1ccc(C)nc1,-2%,-2%,-4%,0%,-6%
Cc1cccc(-c2ccc3ncnc(N(C)Cc4ccco4)c3c2)c1,/,/,30%,/,/
CC(C)(C)[C@H]1C=C(C(=O)Nc2ccccc2)O[C@@H](OCc2ccc(CO)cc2)C1,28µM*,0%,-5%,-11%,5%
Cc1cc(O)c(Sc2ncn[nH]2)cc1NS(=O)(=O)c1ccc(Cl)cc1,/,/,46%,/,/
COc1ccccc1/C=C/C(C)=O,-2%,-6%,17%,2%,?
Cn1cnnc1SCC(=O)Nc1ncc([N+](=O)[O-])s1,/,/,8.4µM*,/,/
CCOC(=O)C(C)N1C(=O)S/C(=C\c2ccc(-c3ccccc3C(=O)O)o2)C1=O (stereo not drawn),/,/,6µM*,0%,/
Cn1c(SCC(=O)N/N=C/c2ccc([N+](=O)[O-])s2)nnc1-c1ccccc1,-5%,0%,13%,-3%,4%
CCCCC(=NCCc1c(C)[nH]c2ccc(OC)cc12)C1=C(O)CC(c2ccccc2)CC1=O (stereo not drawn),-5%,-3%,-6%,-15%,25µM*
C=C1CCN(C(CC(C)C)C(=O)NN2CCOCC2)S(=O)(=O)c2ccccc21 (stereo not drawn),i,/,-1%,3%,/
CCCCc1nc2c(c3c1C[C@H](C)OC3)CN(C(=O)COC)CC2,i[11.5 µM],-12%[11.5 µM],-1%[12.4 µM],0%[12.4 µM],5%[11.4 µM]
Cc1nnc(NC(=O)CSc2ccc(-c3cccnc3)nn2)s1,-13%,2.8µM*,5%,-18%,5%
COc1ccc(CNC(=O)C(c2ccc(C)o2)N(Cc2cccs2)C(=O)Cc2cccs2)cc1 (stereo not drawn),0%,10µM*,0%,-22%,-3%
COc1ccc(-c2cc(=O)oc3c(O)c(O)ccc23)cc1,/,/,13%,10µM*,/
Cc1cc(CCC(=O)O)c(C)cc1CCC(=O)O,-1%,9%,1%,1%,0%
Cc1cc(C(=O)N/N=C/c2cc([N+](=O)[O-])ccc2O)c2ccccc2n1,-4%,-7%,15%,4%,28µM*
CN1C(C(=O)NCC2CC2)CC2Cn3c(nc4cc5ccccc5cc43)C21 (stereo not drawn),11%,-4%,4µM*,-4%,?
COc1ccccc1NC(=O)c1c(C)cc(C)nc1SCC(=O)Nc1ccc(C)cc1,/,/,/,-6%,/
CCOC(=O)c1c(C)oc2c1c(C=NCc1ccccn1)c(O)c1ccccc12,-6%,8%,2%,-10%,4µM*
CC(=O)Nc1ccc(S(=O)(=O)Nc2nnc(C(C)(C)C)s2)cc1,-8%,16µM*,-11%,0%,3%
CC(C)=CCC/C(C)=C/CO/N=C1/C[C@@H](O)[C@@H](O)[C@@H]2[C@H]3C(=O)N(c4ccc(F)cc4F)C(=O)[C@@H]3CC[C@H]12,i[11.5 µM],/,11%[12.4 µM],-5%[12.4 µM],/
SMILES,RECQ1 inh,PKM2 act,APEX1 inh,BLM inh,KDM4E inh
CC(=O)O[C@@]12CO[C@@H]1C[C@H](O)[C@@]1(C)C(=O)[C@H](O)C3=C(C)[C@@H](OC(=O)C(O)[C@@H](NC(=O)OC(C)(C)C)c4ccccc4)C[C@@](O)([C@@H](OC(=O)c4ccccc4)[C@H]21)C3(C)C (stereo partly drawn),/,/,/,-2%,/
COc1ccc(-n2ccc(=O)c3c2CCCC3=O)cc1,i,28µM*,10%,-2%,?
O=C(N/N=C\c1ccccc1O)c1ccccc1O,-9%,/,-4%,-6%,5µM*
CCN(CC)c1ccc(N=Nc2ncn[nH]2)cc1,-15%,-5%,-4%,-4%,14µM*
COc1ccc(OC)c(C2=Nn3c(nnc3-c3ccccc3C)SC2)c1,-4%,/,0%,-2%,/
O=C(O)CC(C(=O)O)N1C(=O)/C(=C/c2ccc(-c3nc4ccccc4s3)o2)SC1=S (stereo not drawn),?,-1%,3%,36%,2.8µM*
COc1ccc(C2=CC(c3ccccc3Cl)n3nc(-c4ccc(C)cc4)nc3N2)cc1 (stereo not drawn),/,/,/,-13%,/
O=C(O)CCC/C=C\C/C=C\C=C\[C@@H](O)C/C=C\CCCCCO,0%,/,-1%,1%,4%
O=C1NC(=O)/C(=C/c2cccn2-c2ccc(P(=O)(O)O)cc2)N1,/,/,40%,/,/
COc1ccc(C(=O)O)nc1C,-13%,-10%,-2%,0%,14µM*
Oc1ccc2ccccc2c1/C=N/Nc1ccccc1,-5%,15%,-2%,-7%,7.9µM*
Cc1ccc(S(=O)(=O)CCSc2nc(C)cc(C)c2C#N)cc1,-1%,25µM*,-3%,-6%,0%
Oc1ccc(/C=N/Nc2cc(N3CCOCC3)nc(N3CCOCC3)n2)cc1O,-6%,18%,-10%,-10%,28µM*
O=C1C(Cl)=C(N2CCOCC2)C(=O)N1c1cccc(Cl)c1,-6%,14µM*,-1%,0%,-6%
Cc1ccccc1-c1nc(NCc2cccs2)c2ccccc2n1,-14%,/,?,-14%,/
Oc1ccc(/C=N/N2CCN(C3c4ccccc4-c4ccccc43)CC2)cc1,-6%,0%,6%,-1%,11%
COC(=O)Cc1[nH]n(-c2nc3ccccc3s2)c(=O)c1C(C)=Nc1ccc(Cl)cc1,i,-13%,11%,0%,35µM*
COc1ccc2c(c1)OC1(O)COc3cc(OC)c(OC)cc3C1=C2 (stereo not drawn),i,/,-4%,2%,?
CC(C)CN=Cc1c(O)c([N+](=O)[O-])cc2oc3c(c12)CCCC3,-3%,-11%,21%,-1%,13µM*
CCOC(=O)c1cccc(NS(=O)(=O)c2ccc3[nH]c4c(c3c2)CCCC4)c1,/,/,/,-14%,/
CN1CCc2c(sc3ncn4nc(-c5ccccc5O)nc4c23)C1,-9%,-17%,-5%,76%,22µM*
COc1cccc(C2=Nn3c(nnc3-c3ccccc3C)SC2)c1,i,/,12%,-9%,/
